For assay [1], the target named is rat Acetylcholinesterase (AChE), Ache (gene 83817) (UniProt P37136). Nature of the assay: NVS_ENZ_rAChE: NovaScreen (NVS) Enzymatic Assay for rat Acetylcholinesterase (AChE) (AID 2283233). The method in brief: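 Compounds first screened at 25 uM in duplicate, then those passing threshold tested in concentration series up to 50 uM, against AChE from rat brain membranes. Enzyme activity read by absorbance at 0.33 h; inhibition scored versus DMSO.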

In assay [2] the target is rabbit Imidazoline 2 Central (I2C), CKB (gene 100009085) (UniProt P00567). Nature of the assay: NVS_ENZ_rabI2C: NovaScreen (NVS) Enzymatic Assay for rabbit Imidazoline 2 Central (I2C) (AID 2283228). In short, it runs like this:
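Rabbit brain membranes, cell-free; readout by filter-based scintillation counting 1.5 hours after dosing, loss of signal vs DMSO. Initial duplicate test at 25 uM, then concentration-response with 50 uM top concentration.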

For assay [3], the target named is human Tyrosine Protein Kinase Receptor Tie-2 (Tie2), TEK (gene 7010) (UniProt Q02763). Nature of the assay: NVS_ENZ_hTie2: NovaScreen (NVS) Enzymatic Assay for human Tyrosine Protein Kinase Receptor Tie-2 (Tie2) (AID 2283225). As to the method: (§1) NVS_ENZ_hTie2 is a biochemical, single-readout assay that uses extracted gene-proteins in a cell-free assay. Measurements were taken 1 hour after chemical dosing in a 384-well plate.NVS_ENZ_hTie2 is one of one assay component(s) measured or calculated from the NVS_ENZ_hTie2 assay. It is designed to make measurements of enzyme activity, a form of enzyme reporter, as detected with fluorescence intensity signals by Fluorescence and electrophoretic mobility shift technology.Data from the assay component NVS_ENZ_hTie2 was analyzed into 1 assay endpoint. This assay endpoint, NVS_ENZ_hTie2, was analyzed in the positive analysis fitting direction relative to DMSO as the negative control and baseline of activity. Using a type of enzyme reporter, loss-of-signal activity can be used to understand changes in the enzymatic activity as they relate to the gene TEK. Furthermore, this assay endpoint can be referred to as a primary readout, because this assay has produced multiple assay endpoints where this one serves a enzymatic activity function. To generalize the intended target to other relatable targets, this assay endpoint is annotated to the kinase intended target family, where the subfamily is receptor tyrosine kinase.
Binding assays used specific radioligands (tritiated, iodinated) with non-radioactive competitive displacement ligands in agonist or antagonist protocols (as indicated) and various reference compounds and inhibitors to titrate specific binding to receptors and transporters. Most enzyme assays (CYPs, kinases, phosphatases, proteases, HDACs) used recombinant protein and specific substrates (fluorescence mostly, some colorimetric and radioactive) and inhibitors, followed by a biochemical separation of substrate and product. All assays for the biochemical HTS were initially run in duplicate at a single concentration (10 uM for CYP450 assays and 25 uM for all others). Assay-chemical combinations meeting a pre-defined threshold (e.g., 30% inhibition and other criteria defined below) were then run in singleton concentration-response format with maximum concentration of 20 uM for CYPs and 50 uM for all others. Each assay was run with positive and negative controls, and concurrent controls on every plate. The follow-up (secondary) screen tested active chemical-pairs in concentration series, as well as a few additional assays not tested in the primary screen, some selected negative inactives, and several cases re-run in the concentration series for confirmatory purposes.

Assay [4] concerns the target human Sirtuin 3 (SIRT3), SIRT3 (gene 23410) (UniProt Q9NTG7). Nature of the assay: NVS_ENZ_hSIRT3: NovaScreen (NVS) Enzymatic Assay for human Sirtuin 3 (SIRT3) (AID 2283222). In short, it runs like this:
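Cell-free enzyme assay with recombinant protein and fluorescent substrate, product separated by electrophoretic mobility shift; read 1 hour after dosing. Screened in duplicate at 25 uM, then singleton concentration-response up to 50 uM; loss of signal versus DMSO.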

Assay [5] has as its target human Tropomyosin Receptor Kinase A (TRKA), NTRK1 (gene 4914) (UniProt P04629). Nature of the assay: NVS_ENZ_hTrkA: NovaScreen (NVS) Enzymatic Assay for human Tropomyosin Receptor Kinase A (TRKA) (AID 2283224). In short, it runs like this: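 Compounds were screened at 25 uM in duplicate, then concentration series to a 50 uM top for those meeting threshold (e.g. 30% inhibition). Enzyme was recombinant human TrkA, incubated 1 h. Product formation was quantified by fluorescence after mobility-shift separation.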

For assay [6], the target named is human Vascular Endothelial Growth Factor Receptor 2 (VEGFR2), KDR (gene 3791) (UniProt P35968). Nature of the assay: NVS_ENZ_hVEGFR2: NovaScreen (NVS) Enzymatic Assay for human Vascular Endothelial Growth Factor Receptor 2 (VEGFR2) (AID 2283230). As to the method:
as §1, with “NVS_ENZ_hVEGFR2” for “NVS_ENZ_hTie2”, “plate.NVS_ENZ_hVEGFR2” for “plate.NVS_ENZ_hTie2”, “NVS_ENZ_hVEGFR2,” for “NVS_ENZ_hTie2,”, “KDR.” for “TEK.”, “kinase. […]” for “kinase.”

For assay [7], the target named is rat Adenylate Cyclase, Forskolin Stimulated, Adcy5 (gene 64532) (UniProt Q04400). Nature of the assay: NVS_ENZ_rACFSKBinding: NovaScreen (NVS) Enzymatic Assay for rat Adenylate Cyclase, Forskolin Stimulated (AID 2283232). The protocol:
NVS_ENZ_rACFSKBinding is a biochemical, single-readout assay that uses extracted gene-proteins from Rat forebrain membranes in a tissue-based cell-free assay. Measurements were taken 1 hour after chemical dosing in a 48-well plate.NVS_ENZ_rACFSKBinding is one of one assay component(s) measured or calculated from the NVS_ENZ_rACFSKBinding assay. It is designed to make measurements of enzyme activity, a form of enzyme reporter, as detected with scintillation counting signals by Filter-based radiodetection technology.Data from the assay component NVS_ENZ_rACFSKBinding was analyzed into 1 assay endpoint. This assay endpoint, NVS_ENZ_rACFSKBinding, was analyzed in the positive analysis fitting direction relative to DMSO as the negative control and baseline of activity. Using a type of enzyme reporter, loss-of-signal activity can be used to understand changes in the enzymatic activity as they relate to the gene Adcy5. Furthermore, this assay endpoint can be referred to as a primary readout, because this assay has produced multiple assay endpoints where this one serves a enzymatic activity function. To generalize the intended target to other relatable targets, this assay endpoint is annotated to the lyase intended target family, where the subfamily is adenylyl cyclase.
Binding assays used specific radioligands (tritiated, iodinated) with non-radioactive competitive displacement ligands in agonist or antagonist protocols (as indicated) and various reference compounds and inhibitors to titrate specific binding to receptors and transporters. Most enzyme assays (CYPs, kinases, phosphatases, proteases, HDACs) used recombinant protein and specific substrates (fluorescence mostly, some colorimetric and radioactive) and inhibitors, followed by a biochemical separation of substrate and product. All assays for the biochemical HTS were initially run in duplicate at a single concentration (10 uM for CYP450 assays and 25 uM for all others). […]

Assay [8] has as its target human SRC Proto-Oncogene, Non-receptor Tyrosine Kinase (SRC), SRC (gene 6714) (UniProt P12931). Nature of the assay: NVS_ENZ_hSRC: NovaScreen (NVS) Enzymatic Assay for human SRC Proto-Oncogene, Non-receptor Tyrosine Kinase (SRC) (AID 2283223). In short, it runs like this: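 Compounds passing 30% inhibition at 25 uM (duplicate) were titrated to a top concentration of 50 uM. Enzyme activity read by fluorescence with mobility-shift substrate/product separation after 1 h; DMSO baseline.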

The target of assay [9] is human Vascular Endothelial Growth Factor Receptor 1 (VEGFR1), FLT1 (gene 2321) (UniProt P17948). Nature of the assay: NVS_ENZ_hVEGFR1: NovaScreen (NVS) Enzymatic Assay for human Vascular Endothelial Growth Factor Receptor 1 (VEGFR1) (AID 2283226). The method in brief:
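Kinase activity of recombinant human VEGFR1 was read by fluorescence after electrophoretic separation of product from substrate, 1 h post-dosing; initial duplicate single-point testing at 25 uM, followed by concentration-series follow-up, with DMSO as baseline.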

The target in assay [10] is human Vascular Endothelial Growth Factor Receptor 3 (VEGFR3), FLT4 (gene 2324) (UniProt P35916). Nature of the assay: NVS_ENZ_hVEGFR3: NovaScreen (NVS) Enzymatic Assay for human Vascular Endothelial Growth Factor Receptor 3 (VEGFR3) (AID 2283229). The method in brief:
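Chemicals first run in duplicate at 25 uM, with actives re-tested in concentration series to a top of 50 uM. Recombinant VEGFR3 activity measured after 1 h via fluorescence with mobility-shift product separation; inhibition fitted relative to DMSO.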

The structures appear in SMILES notation. Records with an inconclusive call do not appear. Activity calls are given as the source filed them. The calls were made as follows: active = hit-call score of the fitted dose curve at least 0.9, where 1 is the maximum; inconclusive = response in the unintended direction; inactive = score below 0.9.

Sequence of human Sirtuin 3 (SIRT3), SIRT3 (gene 23410) (Q9NTG7 whole entry, looked up): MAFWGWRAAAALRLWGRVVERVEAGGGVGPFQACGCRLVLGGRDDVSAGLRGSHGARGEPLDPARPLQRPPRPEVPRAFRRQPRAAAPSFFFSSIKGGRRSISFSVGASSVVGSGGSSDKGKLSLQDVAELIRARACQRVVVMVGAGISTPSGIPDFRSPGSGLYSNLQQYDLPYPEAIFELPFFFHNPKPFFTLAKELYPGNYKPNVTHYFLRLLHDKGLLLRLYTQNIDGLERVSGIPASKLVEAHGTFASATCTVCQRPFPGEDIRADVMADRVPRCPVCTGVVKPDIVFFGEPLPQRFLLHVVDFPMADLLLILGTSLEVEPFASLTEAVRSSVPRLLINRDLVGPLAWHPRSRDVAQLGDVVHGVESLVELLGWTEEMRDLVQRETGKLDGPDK
Sequence of human Tyrosine Protein Kinase Receptor Tie-2 (Tie2), TEK (gene 7010) (Q02763 whole entry, looked up): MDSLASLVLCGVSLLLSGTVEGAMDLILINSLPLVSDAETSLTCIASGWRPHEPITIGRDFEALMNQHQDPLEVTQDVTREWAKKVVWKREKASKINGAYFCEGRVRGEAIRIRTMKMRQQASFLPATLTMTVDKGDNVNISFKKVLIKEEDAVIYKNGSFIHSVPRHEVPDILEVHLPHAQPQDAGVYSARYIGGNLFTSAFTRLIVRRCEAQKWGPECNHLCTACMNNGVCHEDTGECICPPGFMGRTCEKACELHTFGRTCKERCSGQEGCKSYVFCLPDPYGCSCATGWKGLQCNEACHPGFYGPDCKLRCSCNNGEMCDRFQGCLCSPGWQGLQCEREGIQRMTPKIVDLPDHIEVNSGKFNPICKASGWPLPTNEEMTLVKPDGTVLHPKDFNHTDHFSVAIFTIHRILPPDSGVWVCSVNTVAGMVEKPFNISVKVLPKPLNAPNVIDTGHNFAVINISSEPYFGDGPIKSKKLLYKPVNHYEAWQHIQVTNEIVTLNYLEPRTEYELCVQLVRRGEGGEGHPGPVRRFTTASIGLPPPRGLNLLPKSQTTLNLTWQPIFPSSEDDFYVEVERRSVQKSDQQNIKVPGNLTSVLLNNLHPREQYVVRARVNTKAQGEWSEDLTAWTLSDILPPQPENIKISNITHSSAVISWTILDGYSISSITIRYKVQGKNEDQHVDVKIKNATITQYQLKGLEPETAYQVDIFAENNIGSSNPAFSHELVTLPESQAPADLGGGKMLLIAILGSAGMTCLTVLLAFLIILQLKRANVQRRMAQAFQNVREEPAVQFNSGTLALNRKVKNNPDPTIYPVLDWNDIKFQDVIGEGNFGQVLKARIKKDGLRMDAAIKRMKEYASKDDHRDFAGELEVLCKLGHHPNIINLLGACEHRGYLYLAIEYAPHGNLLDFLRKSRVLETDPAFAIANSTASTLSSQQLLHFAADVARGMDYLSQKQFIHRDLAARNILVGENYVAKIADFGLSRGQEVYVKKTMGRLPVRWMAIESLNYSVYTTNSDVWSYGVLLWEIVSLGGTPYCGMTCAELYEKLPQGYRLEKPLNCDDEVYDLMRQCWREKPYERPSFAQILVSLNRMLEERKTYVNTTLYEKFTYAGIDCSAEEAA
Sequence of rat Acetylcholinesterase (AChE), Ache (gene 83817) (P37136 whole entry, looked up): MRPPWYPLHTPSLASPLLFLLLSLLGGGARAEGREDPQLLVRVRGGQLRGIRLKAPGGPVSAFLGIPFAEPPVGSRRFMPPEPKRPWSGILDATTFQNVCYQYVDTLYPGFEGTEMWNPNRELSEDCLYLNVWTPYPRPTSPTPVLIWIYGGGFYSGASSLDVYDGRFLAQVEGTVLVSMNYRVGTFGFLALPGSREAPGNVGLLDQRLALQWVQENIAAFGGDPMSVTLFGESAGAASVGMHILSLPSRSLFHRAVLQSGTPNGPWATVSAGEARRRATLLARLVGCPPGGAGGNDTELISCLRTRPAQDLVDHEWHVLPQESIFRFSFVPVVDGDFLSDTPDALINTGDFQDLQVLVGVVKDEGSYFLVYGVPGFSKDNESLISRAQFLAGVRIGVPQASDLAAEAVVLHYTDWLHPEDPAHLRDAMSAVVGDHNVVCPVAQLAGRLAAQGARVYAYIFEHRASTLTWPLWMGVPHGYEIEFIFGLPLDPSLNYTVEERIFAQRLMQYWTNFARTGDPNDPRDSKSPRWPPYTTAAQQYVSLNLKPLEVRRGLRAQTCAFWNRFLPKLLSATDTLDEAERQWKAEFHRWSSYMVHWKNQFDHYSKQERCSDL
Sequence of rat Adenylate Cyclase, Forskolin Stimulated, Adcy5 (gene 64532) (Q04400 whole entry, looked up): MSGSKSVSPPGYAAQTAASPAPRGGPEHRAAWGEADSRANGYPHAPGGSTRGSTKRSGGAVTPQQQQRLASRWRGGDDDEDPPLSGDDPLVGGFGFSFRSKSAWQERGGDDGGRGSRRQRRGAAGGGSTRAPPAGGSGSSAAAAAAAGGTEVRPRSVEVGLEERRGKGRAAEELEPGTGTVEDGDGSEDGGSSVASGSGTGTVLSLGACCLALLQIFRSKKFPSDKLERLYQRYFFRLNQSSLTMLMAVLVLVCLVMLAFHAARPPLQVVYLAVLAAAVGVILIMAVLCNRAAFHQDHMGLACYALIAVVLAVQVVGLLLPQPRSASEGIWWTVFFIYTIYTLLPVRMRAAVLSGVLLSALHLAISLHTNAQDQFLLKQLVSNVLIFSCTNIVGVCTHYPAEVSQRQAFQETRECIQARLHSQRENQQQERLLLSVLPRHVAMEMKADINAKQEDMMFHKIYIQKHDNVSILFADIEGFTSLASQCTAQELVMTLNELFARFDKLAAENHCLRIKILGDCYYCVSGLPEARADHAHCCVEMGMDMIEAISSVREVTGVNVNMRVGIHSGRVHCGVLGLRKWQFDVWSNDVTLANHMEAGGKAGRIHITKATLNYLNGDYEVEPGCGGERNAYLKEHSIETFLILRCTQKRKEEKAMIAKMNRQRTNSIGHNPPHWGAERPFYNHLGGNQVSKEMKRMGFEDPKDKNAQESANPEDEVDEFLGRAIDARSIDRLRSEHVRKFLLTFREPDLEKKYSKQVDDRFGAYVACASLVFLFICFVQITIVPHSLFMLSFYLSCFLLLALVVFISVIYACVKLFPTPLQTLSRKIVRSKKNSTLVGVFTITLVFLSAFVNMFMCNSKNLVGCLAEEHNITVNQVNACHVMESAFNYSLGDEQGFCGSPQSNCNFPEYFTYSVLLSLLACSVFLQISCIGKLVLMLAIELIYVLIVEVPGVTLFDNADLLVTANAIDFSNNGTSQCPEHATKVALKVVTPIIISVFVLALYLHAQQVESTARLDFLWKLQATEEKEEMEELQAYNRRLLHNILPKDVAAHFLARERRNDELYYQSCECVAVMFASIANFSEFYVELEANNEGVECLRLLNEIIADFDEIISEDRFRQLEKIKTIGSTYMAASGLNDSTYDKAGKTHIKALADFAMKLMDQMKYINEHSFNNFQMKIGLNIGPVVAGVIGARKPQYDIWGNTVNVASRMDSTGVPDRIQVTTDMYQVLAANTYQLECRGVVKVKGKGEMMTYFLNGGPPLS
Sequence of human Tropomyosin Receptor Kinase A (TRKA), NTRK1 (gene 4914) (P04629 whole entry, looked up): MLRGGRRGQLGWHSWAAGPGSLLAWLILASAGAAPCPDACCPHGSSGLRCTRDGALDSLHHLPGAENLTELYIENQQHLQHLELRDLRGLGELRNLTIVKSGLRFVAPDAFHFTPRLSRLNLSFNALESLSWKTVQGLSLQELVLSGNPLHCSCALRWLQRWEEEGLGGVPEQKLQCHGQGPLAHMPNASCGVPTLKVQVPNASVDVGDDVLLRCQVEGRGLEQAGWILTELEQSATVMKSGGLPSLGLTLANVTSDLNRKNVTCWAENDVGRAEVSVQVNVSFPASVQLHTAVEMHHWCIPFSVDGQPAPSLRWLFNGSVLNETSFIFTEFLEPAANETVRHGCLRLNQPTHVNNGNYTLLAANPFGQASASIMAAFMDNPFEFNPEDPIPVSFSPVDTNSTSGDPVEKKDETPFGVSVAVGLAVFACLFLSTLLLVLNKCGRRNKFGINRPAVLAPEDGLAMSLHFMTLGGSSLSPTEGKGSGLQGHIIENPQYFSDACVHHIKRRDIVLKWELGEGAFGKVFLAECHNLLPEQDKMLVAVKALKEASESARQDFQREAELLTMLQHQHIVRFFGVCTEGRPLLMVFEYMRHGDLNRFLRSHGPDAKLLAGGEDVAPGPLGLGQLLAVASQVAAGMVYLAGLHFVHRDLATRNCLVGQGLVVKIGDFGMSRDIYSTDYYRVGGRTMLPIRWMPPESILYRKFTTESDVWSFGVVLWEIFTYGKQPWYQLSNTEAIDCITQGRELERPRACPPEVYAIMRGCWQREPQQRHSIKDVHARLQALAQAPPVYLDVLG
Sequence of rabbit Imidazoline 2 Central (I2C), CKB (gene 100009085) (P00567 whole entry, looked up): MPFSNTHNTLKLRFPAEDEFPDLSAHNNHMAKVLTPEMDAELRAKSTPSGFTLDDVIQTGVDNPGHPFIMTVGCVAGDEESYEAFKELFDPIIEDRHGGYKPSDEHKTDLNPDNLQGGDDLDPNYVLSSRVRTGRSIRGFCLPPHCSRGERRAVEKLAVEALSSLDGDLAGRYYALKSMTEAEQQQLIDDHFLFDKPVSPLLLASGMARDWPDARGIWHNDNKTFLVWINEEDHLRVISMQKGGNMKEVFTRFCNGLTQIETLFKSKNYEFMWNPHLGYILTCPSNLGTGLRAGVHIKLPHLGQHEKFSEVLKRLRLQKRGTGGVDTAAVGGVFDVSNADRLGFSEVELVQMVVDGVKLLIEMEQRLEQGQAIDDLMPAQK

Consider `O=c1n(Cl)c(=O)n(Cl)c(=O)n1Cl`, for which the call in [1] was inactive. `Cn1c(-c2ccccc2)cc(-c2ccccc2)[n+]1C`: the AC50 (in general, the concentration giving half of the maximal activity seen) in assay [2] was 12 µM (active). In the case of `CCN(CC)C(=O)C(C)Oc1cccc2ccccc12` (stereo not given), the compound was called inactive in assay [2]. For the compound `CC(C)N1C(=O)N(c2ccccc2)CSC1=NC(C)(C)C`, the compound was classed as inactive in assay [1]. On to `Nc1c(Cl)c(Cl)nc(C(=O)O)c1Cl`, for which the result in assay [3] and in assay [1] was inactive. In the case of `Clc1nc(Cl)nc(Nc2ccccc2Cl)n1`, the compound was called inactive in assay [4] and in assay [6]. Also, the AC50 in assay [5] was 7.05 µM (active). As for `COP(=S)(OC)SCn1nnc2ccccc2c1=O`, the outcome in assay [7] and in assay [1] was inactive.

Turning to `CC(C)C1(C)N=C(c2ncccc2C(=O)O)NC1=O` (stereo not given), in assay [3], the result was inactive.

As for `OC(c1ccc(Cl)cc1)(c1ccc(Cl)cc1)C(Cl)(Cl)Cl`, in assay [3], the outcome was inactive. With `CO/N=C(/C1=NOCCO1)c1ccccc1Oc1ncnc(Oc2ccccc2Cl)c1F`, in [7], the result was inactive. Take `N#CN=C1SCCN1Cc1ccc(Cl)nc1`: the AC50 in assay [1] is 16.6 µM (active).

Take `COC(=O)N(C(=O)N1CO[C@@]2(C(=O)OC)Cc3cc(Cl)ccc3C2=N1)c1ccc(OC(F)(F)F)cc1`: in assay [5], the half-maximal activity concentration (AC50) was 28.7 µM (active). For `CC1(C)C(C=C(Cl)Cl)C1C(=O)OC(C#N)c1cccc(Oc2ccccc2)c1` (stereo not given), the compound was called inactive in assay [4] and in assay [3]. As for `CNC(=O)Oc1cccc2ccccc12`, the AC50 in [1] is 6.15 µM (active).

Regarding `Cc1ccc(N=CN(C)C=Nc2ccc(C)cc2C)c(C)c1`, the AC50 in assay [2] is 1.21 µM (active).

As to `CC(C)(C)C(=O)C(Oc1ccc(Cl)cc1)n1cncn1` (stereo not given), the compound was called inactive in assay [8]. `O=C1C2CC=CCC2C(=O)N1SC(Cl)(Cl)Cl` (stereo not given): the AC50 in [4] is 39.5 µM (active). The call in assay [7] was inactive. As for `CCCCC(C#N)(Cn1cncn1)c1ccc(Cl)cc1` (stereo not given), the AC50 is 10.4 µM (active) in assay [4] and 19.5 µM (active) in [5].

For the compound `CCCN(CC)CC1COC2(CCC(C(C)(C)C)CC2)O1` (stereo not given), the compound was called inactive in assay [8]. In addition, the concentration at half-maximal activity (AC50) in [2] was 13 µM (active). As for `CCNC(=O)NC(=O)C(C#N)=NOC`, the compound was called inactive in assay [1]. For the compound `C=CCOC(=O)C(C)(C)OC(=O)c1cc(-n2c(=O)cc(C(F)(F)F)n(C)c2=O)ccc1Cl`, the compound was called inactive in assay [9]. For the compound `CCCCC(O)(Cn1cncn1)c1ccc(Cl)cc1Cl` (stereo not given), the outcome in [4] was inactive. Also, the AC50 in assay [5] is 21.9 µM (active).

For the compound `CCOP(=O)(OCC)Oc1nc(Cl)c(Cl)cc1Cl`, the half-maximal activity concentration (AC50) in assay [1] was 0.488 µM (active). Take `Nc1cnn(-c2ccccc2)c(=O)c1Cl`: the result in [3] was inactive.

As to `CS(=O)(=O)c1ccc(C(=O)C2C(=O)CCCC2=O)c([N+](=O)[O-])c1`, the call in assay [10] was inactive. As for `CC(C)Nc1nc(Cl)nc(NC(C)C)n1`, the compound was classed as inactive in [5].

These data come from PubChem BioAssay (EPA / NIEHS).
